Source: PubChem BioAssay (NCI)
Compounds without any hit were thinned out: in the full panel of roughly 83,000, 20% have a hit.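 How to read the values: 0–100, growth inhibition (40 = 60% inhibited); 0, no net growth; -100 to 0, cell death (-40 = 40% of starting cells died; -100 = all dead).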 Values without a mark were called inactive. The source made the active and inactive calls. Rule for the calls: active = growth percent below 10; inactive = the rest.

Experiments:
Assay in all cases: NCI-60 one-dose screen, 48 h (100 = growth as untreated, 0 = no growth, -100 = all killed)
Settings in all cases: 10 µM unless noted
[1] = test system: HCT-15 colon
[2] = test system: HT29 colon
[3] = test system: SNB-75 CNS
[4] = test system: SNB-19 CNS
[5] = test system: U251 CNS
[6] = test system: PC-3 prostate
[7] = test system: SK-MEL-5 melanoma
[8] = test system: UACC-62 melanoma
[9] = test system: LOX IMVI melanoma
[10] = test system: SK-MEL-2 melanoma
[11] = test system: EKVX NSCLC
[12] = test system: SN12C renal
[13] = test system: UO-31 renal
[14] = test system: TK-10 renal
[15] = test system: ACHN renal
[16] = test system: CAKI-1 renal
[17] = test system: A498 renal
[18] = test system: CCRF-CEM leukemia
[19] = test system: SK-MEL-28 melanoma
[20] = test system: MOLT-4 leukemia

Structure (SMILES) | growth [1] | growth [2] | growth [3] | growth [4] | growth [5] | growth [6] | growth [7] | growth [8] | growth [9] | growth [10] | growth [11] | growth [12] | growth [13] | growth [14] | growth [15] | growth [16] | growth [17] | growth [18] | growth [19] | growth [20]
COc1cc2nc(Cl)nc(Nc3cccc(C4=Nc5c(N)nc(N)nc5NC(c5ccc(F)cc5)C4)c3)c2cc1OC (centres undefined) | 0.163% (active) | 9.87% (active) | 85.9% | 31.7% | -22% (active) | 59.9% | 67.1% | 93% | -53.6% (active) | 86% | 89.6% | 81.9% | 91.8% | 112% | 97.3% | 88.8% | 77.9% | 5.4% (active) | – | –
CCOC(=O)c1c(Nc2ccccc2)nn2c(-c3ccc(OC)cc3)ccnc12 | 48.6% | 74.9% | 82.7% | 109% | 89.2% | 99.2% | 71.3% | 95.1% | 80.3% | – | 99.6% | 93.5% | 85.7% | 100% | 83.8% | 78% | – | 74.1% | 89.9% | 82.5%
O=C(Cn1cc(-c2ccccc2)nn1)Nc1nc(-c2ccc(Cl)cc2)cs1 | 94.4% | 102% | 103% | 94.7% | 105% | 101% | 94.5% | 76.1% | 101% | – | – | 96.2% | 91% | 76.1% | 112% | 107% | 80.7% | 103% | 108% | 97.8%
COc1ccc(-c2nc3cc(Cl)c(Cl)cc3n2CC(=O)N=Nc2c(O)[nH]c3ccc(OC)cc23)cc1 | 43.7% | 55.2% | 65.3% | 80% | 77.8% | 63.8% | 61.2% | 53.4% | 7.13% (active) | – | 62.9% | 49.7% | 69.9% | 97.3% | 43.5% | 59.4% | – | 61.6% | 48.6% | 78.7%
Nc1nc(-c2cccc([N+](=O)[O-])c2)c(N=Nc2ccccc2)s1 | 38.3% | 61.3% | 63.2% | 81.2% | 54.3% | 51.2% | 42.5% | 64% | 53.5% | – | 51.8% | 71% | 62.2% | 81.7% | 63.2% | 39.3% | – | 48.4% | 65% | 50.8%
O=C1CC(=O)N2CSCN(C(c3ccccc3)c3nc4ncncc4[nH]3)C2=N1 (centres undefined) | 100% | 106% | 99.8% | 93.8% | 97.9% | 98% | 105% | 97% | 108% | – | – | 103% | 79.6% | 106% | 99.8% | 93.2% | 85.8% | 108% | 117% | 112%
CN1CCN(Cc2ccc(NC(=O)c3cncc(C#Cc4cnn5cccnc45)c3)cc2C(F)(F)F)CC1 | 4.11% (active) | 17.5% | 62.4% | 29% | 36.2% | 30.8% | 17.7% | 23.8% | -33.3% (active) | – | 46.6% | 8.93% (active) | 22.3% | 32.8% | 11.2% | 21.6% | – | 2.51% (active) | 12.1% | 6.57% (active)
O=C1/C(=C/C=C/c2ccco2)SC(=S)N1C1CCCCC1 | 79.2% | 85.3% | 103% | 93.9% | 84% | 92.9% | 58.4% | 56.7% | 103% | – | 93% | 83.4% | 85.6% | 106% | 96% | 93.1% | – | 91.2% | 72.5% | 90.5%
